Only some compounds are listed: those with a hit (about 3.5% of all), similar ones and a draw of the others.
GPR151 activ: activators of human GPR151. activation, % at 11.2 µM. Q8TDV0. 1% of 650,000 active. PathHunter beta-arrestin GPR151 cells, luminescence; in the data active means activation above about 4.9%;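 further: 0% = median of compound wells and 100% = cells with positive control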
TEAD-YAP inh: TEAD-YAP interaction inhibition; AID 1259422; inhibition, % at 9.12 µM; 1.4% of 640,000 active; HEK-TIYL cells, TEAD-Gal4/YAP UAS-luciferase luminescence; in the data active means inhibition above about 32%;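 further: 0% = median of test compound wells and 100% = reference inhibitor wells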
MITF primary: inhibitors of human MITF; inhibition, % at 2.6 µM; O75030; AlphaScreen MITF homodimerization, bead proximity signal; 0.91% of 650,000 active; in the data active means inhibition above about 50%;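 further: 0% = vehicle wells with protein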
FBW7 activator: human FBW7 E3 ligase activation, primary screen. 0.13% of 650,000 active. normalized activity (activation), % at 26.1 µM. AlphaScreen FBW7–phospho-cyclin E peptide binding, activator screen. Q969H0; in the data active means normalized activity above about 1.9%;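 further: purified mutant Fbw7 with reduced substrate affinity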
MITF confirm: confirmation of human MITF inhibitors | shares compounds with MITF primary | AlphaScreen MITF homodimerization, biotin/His-MITF beads | inhibition, % at 2.6 µM | 16% of 4,700 active;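 active means inhibition above a cutoff derived from the DMSO control wells, cut at about 28% in these data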;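 further: 0% = MITF dimer wells with DMSO only; inhibitors lower the bead chemiluminescence by keeping MITF from dimerizing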
AS interf ctr: counter-screen: compounds optically interfering with AlphaScreen; 7.6% of 4,700 active; shares compounds with MITF primary; AID 1259376; LysRS AlphaScreen counterscreen, signal interference, triplicate; inhibition, % at 2.6 µM;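 active means inhibition above a cutoff derived from the DMSO control wells, cut at about 30% in these data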
* marks the source's active call; other numbers are inactive results.

`CC(=O)c1ccc(OCCCC(=O)Nc2nnc(Cc3ccccc3)s2)cc1` gave GPR151 activ -2, TEAD-YAP inh 6, MITF primary 12 and FBW7 activator 0.
`O=C(CCN1C(=O)C2C3C=CC(C3)C2C1=O)N1CC=C(c2ccccc2)CC1` (centres undefined) gave GPR151 activ 1, TEAD-YAP inh 2, MITF primary 4 and FBW7 activator 0.
Screening CN(C)CCCN(CCCN(C)C)Cc1cccc2ccccc12 returned GPR151 activ 1, TEAD-YAP inh -10, MITF primary 55*, FBW7 activator 0, MITF confirm -2 and AS interf ctr -3.
`COc1ccc(-c2nc(CNS(=O)(=O)c3cc(OC)ccc3OC)cs2)cc1` gave GPR151 activ 0, TEAD-YAP inh -1, MITF primary -15 and FBW7 activator 0.
For COc1ccccc1N1CCN(Cc2ccco2)CC1 the results were GPR151 activ -1, TEAD-YAP inh -5, MITF primary 32 and FBW7 activator 0.
C/C(=N\OCC(O)CN1CCOCC1)C1COc2ccccc2O1 (centres undefined) was read as GPR151 activ 0, TEAD-YAP inh -5, MITF primary 51*, FBW7 activator 0, MITF confirm -2 and AS interf ctr 10.
`COc1cccc(CC2=NOC(C(=O)NCC(C)(C)CO)C2)c1` (centres undefined) gave GPR151 activ 0, TEAD-YAP inh 1, MITF primary 0 and FBW7 activator 0.
COC(=O)c1ccc(CN2CCC(Cn3cnc4ccccc43)CC2)cc1 was read as GPR151 activ -1, TEAD-YAP inh 16, MITF primary 82*, FBW7 activator 0, MITF confirm 7 and AS interf ctr 20.
Screening O=C(CNCCCN1CCOCC1)Nc1ccc(N2CCCCCC2)cc1 returned GPR151 activ -1, TEAD-YAP inh -3, MITF primary 75*, FBW7 activator 0, MITF confirm 5 and AS interf ctr 25.
`Cc1ccc(CNS(=O)(=O)c2cc(Br)cnc2N)cc1` gave GPR151 activ 1, TEAD-YAP inh -2, MITF primary 0 and FBW7 activator 0.
For CCOCCCNCC(=O)Nc1ccccc1N1CCOCC1 the results were GPR151 activ -1, TEAD-YAP inh -4, MITF primary 51*, FBW7 activator 0, MITF confirm 6 and AS interf ctr 10.
`Cc1ccc(-c2nc(C#N)c(N3CCN(C(=O)c4ccc(Cl)cc4)CC3)o2)cc1` gave GPR151 activ 3, TEAD-YAP inh -5, MITF primary 68*, FBW7 activator 0, MITF confirm -11 and AS interf ctr -2.
`O=C(COC(=O)C1CCC(=O)N1)Nc1ccccc1Br` (centres undefined) gave GPR151 activ 1, TEAD-YAP inh -1, MITF primary 53*, FBW7 activator 0, MITF confirm -3 and AS interf ctr 0.
For O=C(NCCN1CCCCC1)C1CCCN1C(=O)OCc1ccccc1 (centres undefined) the results were GPR151 activ 1, TEAD-YAP inh -5, MITF primary 2 and FBW7 activator 0.
`COc1ccccc1CN1CCN(Cc2ccc(C(F)(F)F)cc2)CC1` gave GPR151 activ 1, TEAD-YAP inh -16, MITF primary 60*, FBW7 activator 0, MITF confirm 6 and AS interf ctr 13.
For COc1ccc(NS(=O)(=O)c2ccc(F)cc2)c(OC)c1 the results were GPR151 activ 0, TEAD-YAP inh 15, MITF primary 8 and FBW7 activator 0.
Screening C=CCNc1nc(-c2ccccn2)nnc1-c1ccccc1 returned GPR151 activ 3, TEAD-YAP inh -5, MITF primary 70*, FBW7 activator -1, MITF confirm 69* and AS interf ctr 100*.
Screening Cc1ccccc1OCC(=O)Nc1ccc(S(=O)(=O)Nc2onc(C)c2C)cc1 returned GPR151 activ -1, TEAD-YAP inh 5, MITF primary 3 and FBW7 activator 0.
For CN1CCN(CCOc2ccc(C=O)cc2)CC1 the results were GPR151 activ -1, TEAD-YAP inh -44, MITF primary 74*, FBW7 activator 0, MITF confirm 6 and AS interf ctr 14.
For COc1ccc(C(=O)N/C(=C\c2ccc([N+](=O)[O-])cc2)C(=O)Nc2ccc(C)c(C)c2)c(Cl)c1 the results were GPR151 activ -1, TEAD-YAP inh -15, MITF primary 61*, FBW7 activator 1, MITF confirm -1 and AS interf ctr -3.
Screening c1ccc2c(CN3CCN(Cc4ccncc4)CC3)c[nH]c2c1 returned GPR151 activ 0, TEAD-YAP inh 0, MITF primary 46 and FBW7 activator 0.
Screening COc1ccccc1CNC(=O)CN1CCN(C)CC1 returned GPR151 activ 0, TEAD-YAP inh -6, MITF primary 80*, FBW7 activator 0, MITF confirm 4 and AS interf ctr 13.
For Cc1ccc(S(=O)(=O)N(CCO)Cc2cc3ccc(C)c(C)c3[nH]c2=O)cc1 the results were GPR151 activ 2, TEAD-YAP inh 0, MITF primary -1 and FBW7 activator 0.
Screening Fc1ccccc1CN1CCN(C2CCCC2)CC1 returned GPR151 activ -2, TEAD-YAP inh -1, MITF primary 29 and FBW7 activator 0.
`Cc1cc(NS(=O)(=O)c2ccc(NC(=O)/C=C/c3c(F)cccc3Cl)cc2)no1` gave GPR151 activ -1, TEAD-YAP inh -2, MITF primary 8 and FBW7 activator 0.
Screening Cc1ccc2cccc(Oc3ccc([N+](=O)[O-])cc3C(N)=O)c2n1 returned GPR151 activ -1, TEAD-YAP inh 8, MITF primary 4 and FBW7 activator 0.
`O=C(CCSc1nnc2ccccn12)Nc1ccc(F)cc1` gave GPR151 activ 0, TEAD-YAP inh -3, MITF primary 67*, FBW7 activator 0, MITF confirm 11 and AS interf ctr -7.
COc1ccc(-n2c(=O)[nH]c(=O)c3sc(NC(=O)Nc4cccc(Cl)c4)nc32)cc1 was read as GPR151 activ 1, TEAD-YAP inh 2, MITF primary -17 and FBW7 activator 0.
`CCCCNC(=O)c1cc(-c2ccc(Br)cc2)on1` gave GPR151 activ -1, TEAD-YAP inh -8, MITF primary 52*, FBW7 activator 0, MITF confirm 1 and AS interf ctr 3.
Cc1cccc(C(C)(C)C)c1OCCN1CCOCC1 was read as GPR151 activ 0, TEAD-YAP inh 6, MITF primary 80*, FBW7 activator 0, MITF confirm 5 and AS interf ctr 10.
CC(C)(C)C(=O)COC(=O)[C@@H]1CC(O)CN1S(=O)(=O)c1ccc(F)cc1 (some centres undefined) was read as GPR151 activ 2, TEAD-YAP inh 13, MITF primary 60*, FBW7 activator 0, MITF confirm 0 and AS interf ctr -2.

Screening data from PubChem BioAssay.
